Holding throughout (format): functional
Test [1] relates to Plasmodium falciparum. Nature of the test: GSK_TCMDC: Inhibition of Plasmodium falciparum 3D7 in whole red blood cells, using parasite LDH activity as an index of growth. Test compounds present at 2uM.
The test system of test [2] is Plasmodium falciparum. Nature of the test: GSK_TCMDC: Inhibition of Plasmodium falciparum Dd2 in whole red blood cells, using parasite LDH activity as an index of growth. Test compounds present at 2uM.
The test system of another test is HepG2. Put plainly: GSK_TCMDC: Percent inhibition of human HepG2 cell line. Test compounds present at 10uM.

These results are taken from ChEMBL document CHEMBL1157539, “Thousands of chemical starting points for antimalarial lead identification” (Nature, 2010).

One may read the Inhibition as how much of the control response was suppressed. Read a low Inhibition as a weak effect.

`CC(C)Sc1nc2c(c(=O)n1Cc1ccco1)C1(CCCCC1)Cc1ccccc1-2`: the Inhibition was determined as 100% in the test with Plasmodium falciparum [1], 99% in the test with Plasmodium falciparum [2] and 10% in the test with HepG2.
For the compound `O=C(Nc1ccccc1)NC1CCN(CCC2(c3ccc(Cl)c(Cl)c3)COCN(C(=O)c3ccccc3)C2)C1` (configuration not stated), the values for the Inhibition with Plasmodium falciparum [1], in the test on Plasmodium falciparum [2] and in the test on HepG2 were 92%, 81% and 23%, respectively.
Consider `COc1ccc(CNC(=N)Nc2nc(-c3ccc(OCCCn4ccnc4)cc3)cs2)cc1.Cl`, for which the figures for the Inhibition in the test on Plasmodium falciparum [1], in the test with Plasmodium falciparum [2] and with HepG2 were 100%, 67% and 15%, respectively.
Turning to `CC1(C)S(=O)(=O)CC(O)CS1(=O)=O`, the figures for the Inhibition with Plasmodium falciparum [1], in the test with Plasmodium falciparum [2] and in the test with HepG2 were 98%, 9% and 8%, respectively.
The like results for `COc1cccc(CN2Cc3ccccc3OC3(CCN(Cc4c[nH]c5cnccc45)CC3)C2)c1.O=C(O)C(F)(F)F` were, in that order, 83%, 83% and 39%.
For `COc1cccc(CN2CCC3(CC2)CN(C(=O)Nc2ccc(Cl)c(Cl)c2)C3)c1`, in that order: 97%, 2% and 29%.
With `Cc1cc(NCCC(=O)Nc2ccccc2)nc(NCCOc2ccccc2)n1.O=C(O)C(F)(F)F`, the Inhibition with Plasmodium falciparum [1] is recorded as 100%; in the test on Plasmodium falciparum [2], 9%; with HepG2 it was 5%.
On to `CCCCCCCC1CC(CC(=O)Nc2ccnc3ccc(OC)cc23)CN1` (configuration not stated), for which the Inhibition in the test with Plasmodium falciparum [1] was 90%; in the test with Plasmodium falciparum [2] it was 58%; in the test with HepG2, 22%.
On to `CC(CCc1ccccc1)NCC(O)c1ccc2c3c(cccc13)S(=O)(=O)N2C.Cl` (configuration not stated), for which the Inhibition amounted to 99% with Plasmodium falciparum [1], 99% with Plasmodium falciparum [2] and 16% with HepG2.
`O=c1cc(NCCCNCc2[nH]c3cc(Cl)ccc3c2Cl)[nH]c2ccccc12`: the Inhibition came to 91% with Plasmodium falciparum [1], 1% with Plasmodium falciparum [2] and 5% with HepG2.
Take `C=CCOC(=O)N1CCC(CNCc2ccc(-c3ccc(-c4nc5cc(C(F)(F)F)ccc5[nH]4)cc3)cc2)C1.O=C(O)C(F)(F)F` (configuration not stated): the Inhibition in the test on Plasmodium falciparum [1] stood at 100%; in the test on Plasmodium falciparum [2] it was 98%; in the test with HepG2, 44%.
The like results for `CN(/N=C/C=C/c1ccc(Cl)cc1)c1nc(NCCc2ccc(O)cc2)nc(N2CCNCC2)n1` were, in that order, 92%, 69% and 14%.
In the case of `O=C(/C=C/c1ccc(Cl)c(Cl)c1)NCCCCCN1CCC(CCCNC(=O)Nc2ccc(C(F)(F)F)cc2)CC1`, the Inhibition was found to be 91% with Plasmodium falciparum [1], 19% with Plasmodium falciparum [2] and 0% in the test with HepG2.
With `COc1ccccc1CCNc1nc(C)cc(NCCC(=O)Nc2ccccc2)n1.O=C(O)C(F)(F)F`, the Inhibition in the test on Plasmodium falciparum [1] was 100%; in the test on Plasmodium falciparum [2], 24%; in the test with HepG2, 7%.
For the compound `O=C(Nc1ccc(OC2CCN(Cc3ccc(F)cc3)CC2)c(Cl)c1)c1cccs1.O=C(O)C(F)(F)F`, the Inhibition in the test on Plasmodium falciparum [1] was 95%; in the test with Plasmodium falciparum [2] it was 96%; in the test on HepG2, 7%.
On to `CC(CN(C)C)C(=O)Nc1ccc(-c2ccc(-c3nc4ccccc4[nH]3)cc2)cc1` (configuration not stated), for which the values for the Inhibition in the test with Plasmodium falciparum [1], in the test on Plasmodium falciparum [2] and in the test on HepG2 were 99%, 83% and 2%, respectively.
Consider `O=C(NCc1cccc(F)c1)Nc1cccc(-c2cccc(-c3nc4ccccc4[nH]3)c2)c1`, for which the Inhibition in the test with Plasmodium falciparum [1] was found to be 96%; in the test with Plasmodium falciparum [2], 27%; in the test on HepG2, 28%.
For `Cn1c(N)cc(-c2ccc(Br)cc2)c2c(=O)nc(N)nc1-2`, in that order: 80%, 57% and 5%.
As to `CCCCN(CCCC)CCCCNc1c2ccc(Cl)cc2nc2ccc(OC)cc12.Cl`, the results for the Inhibition in the test on Plasmodium falciparum [1], in the test on Plasmodium falciparum [2] and with HepG2 were 100%, 96% and 68%, respectively.
For the compound `C[C@H](NC(=O)c1c(CN2CCN(C(=O)C(C)(C)C)CC2)c(-c2cccs2)nc2ccccc12)C1CCCCC1`, the results for the Inhibition in the test on Plasmodium falciparum [1], in the test on Plasmodium falciparum [2] and with HepG2 were 89%, 62% and 2%, respectively.
With `COc1ccc(Cl)cc1C(=O)Nc1ccc(-c2nc3ccccc3[nH]2)cc1`, the Inhibition in the test with Plasmodium falciparum [1] was 92%; in the test with Plasmodium falciparum [2], 39%; in the test on HepG2, 42%.
`N=C(N)NN=CC(=O)Nc1ccc(Cl)c(C(F)(F)F)c1`: the results for the Inhibition in the test with Plasmodium falciparum [1], in the test with Plasmodium falciparum [2] and in the test with HepG2 were 100%, 0% and 0%, respectively.
With `Cc1nc(N)nc(N)c1-c1ccc(Cl)cc1`, the figures for the Inhibition in the test on Plasmodium falciparum [1], in the test on Plasmodium falciparum [2] and in the test with HepG2 were 96%, 0% and 15%, respectively.
With `COc1ccc(Cc2c(C)nc3nc(N)nc(N)c3c2C)cc1OC.Cl`, the Inhibition amounted to 93% with Plasmodium falciparum [1], 0% in the test on Plasmodium falciparum [2] and 66% in the test with HepG2.
With `CCCc1cc(=O)oc2cc(OC)c(C(=O)CC(C)C)c(OC)c12`, the Inhibition stood at 81% in the test with Plasmodium falciparum [1], 67% in the test on Plasmodium falciparum [2] and 3% in the test on HepG2.
For `CNC(=O)c1nc(-c2ccccc2)[nH]c1NC(C)=O`, in that order: 100%, 0% and 0%.
`COc1cccc(C(=O)NC(C=Cc2ccccc2)c2cc(Cl)c3cccnc3c2O)c1` (configuration not stated): the Inhibition amounted to 95% with Plasmodium falciparum [1], 58% with Plasmodium falciparum [2] and 27% in the test with HepG2.
Take `Cc1ccc(Nc2nc3cc(Nc4ccnc(Nc5cccc(CS(C)(=O)=O)c5)n4)ccc3o2)cc1.O=C(O)C(F)(F)F`: the Inhibition worked out at 100% with Plasmodium falciparum [1], 81% in the test on Plasmodium falciparum [2] and 55% in the test on HepG2.
For the compound `CN1CCC(N2CCN(Cc3ccc(-c4cccc(-c5nc6cc(F)ccc6[nH]5)c4)cc3)CC2)CC1.O=C(O)C(F)(F)F`, the Inhibition in the test with Plasmodium falciparum [1] was found to be 100%; with Plasmodium falciparum [2] it was 99%; in the test on HepG2, 67%.
